The values that follow come from the antibiotic and cytotoxicity screens of Wong et al. (2023).

SMILES strings stand for the structures. In all, about 39,000 compounds went through this assay and about 500 (1.3%) were called active. This is one part of a sample in which actives are shown more often than they occur.

The assay deals with S. aureus RN4220. Put plainly: growth inhibition call (relative growth <= 0.2). The settings on record: 50 µM.
In the case of `NC(C(=O)NC1C(=O)N2C(C(=O)O)=C(Cl)CSC12)c1ccccc1` (centres undefined), the growth inhibition call was “active”.

Regarding `C[C@H]1CN([C@@H](C)CO)S(=O)(=O)c2ccc(C#Cc3ccccc3)cc2O[C@H]1CN(C)C(=O)c1ccccn1`, the growth inhibition call was “inactive”.

Turning to `Clc1ccc(COC(Cn2ccnc2)c2ccc(Cl)cc2Cl)cc1.O=[N+]([O-])O` (centres undefined), the growth inhibition call was “inactive”.

`Cc1cccnc1[C@@H](NC(=O)C1CCN(CCOc2ccc(Cl)cc2Cl)CC1)c1ccc(F)cc1`: the growth inhibition call was “active”.

In the case of `C[C@H](CO)N1C[C@H](C)[C@H](CN(C)C)OCCCC[C@H](C)Oc2ccc(NS(=O)(=O)c3cn(C)cn3)cc2C1=O`, the growth inhibition call is “inactive”.

As to `Cc1noc(C)c1NC(=O)N(C)C[C@@H]1Oc2ccc(NS(=O)(=O)c3cn(C)cn3)cc2CC(=O)N([C@H](C)CO)C[C@@H]1C`, the growth inhibition call is “inactive”.

On to `CCS(=O)(=O)N1CC[C@]2(CC1)CN([C@H](CO)c1c2c2ccc(cc2n1C)OC)C(=O)CN1CCOCC1`, for which the growth inhibition call was “inactive”.

In the case of `C[C@H]1CN([C@@H](C)CO)C(=O)c2cc(NC(=O)Cn3cnnn3)ccc2O[C@H]1CN(C)Cc1ccc(Cl)c(Cl)c1`, the growth inhibition call was “inactive”.

Take `C=CCOC(=O)[C@H]1[C@@H]2C(=O)O[C@@H](c3ccccc3)[C@@H](c3ccccc3)N2[C@@H](c2ccc(OCCOC(=O)[C@H]3C[C@H]4C(=O)N[C@@H](CC(C)C)C(=O)N4[C@H]3c3cccc(OCCO)c3)cc2)[C@]12C(=O)Nc1ccc(I)cc12`: the growth inhibition call was “inactive”.

Take `Cc1cc(OC(=O)c2c(C)cc(O)cc2O)cc(O)c1C(=O)O`: the growth inhibition call is “inactive”.

Regarding `C[C@@H]1CN([C@H](C)CO)C(=O)c2cc(NC(=O)NC3CCCCC3)ccc2O[C@@H]1CN(C)Cc1ccc(Cl)c(Cl)c1`, the growth inhibition call is “inactive”.

Turning to `COc1ccc(NC(=O)Nc2ccc3c(c2)C(=O)N([C@@H](C)CO)C[C@@H](C)[C@@H](CN(C)Cc2ccc(Oc4ccccc4)cc2)O3)cc1`, the growth inhibition call was “inactive”.

Turning to `Cc1ccc(S(=O)(=O)N[C@@H]2CC[C@H](CCNC(=O)CN3CCOCC3)O[C@@H]2CO)cc1`, the growth inhibition call was “inactive”.

With `CC1(C)Cc2c(-c3ccccc3)c(-c3ccc(Cl)cc3)c(CC(=O)O)n2C1`, the growth inhibition call was “active”.

Consider `Cc1cc(CN)cc(C)c1NC(=O)c1ccc(-c2cc(Cl)ccc2Cl)o1`, for which the growth inhibition call was “active”.

For the compound `COc1ccc(NC(=O)Nc2ccc3c(c2)C(=O)N([C@@H](C)CO)C[C@@H](C)[C@@H](CN(C)S(=O)(=O)c2cn(C)cn2)O3)cc1`, the growth inhibition call is “inactive”.

For `C[C@H](CO)N1C[C@H](C)[C@@H](CN(C)S(=O)(=O)c2cn(C)cn2)Oc2ccc(NC(=O)NC3CCCCC3)cc2CC1=O`, the growth inhibition call was “inactive”.

In the case of `COC(=O)[C@@]12O[C@@H]1[C@H](O[C@@H]1O[C@H](CO)[C@@H](O)[C@H](O)[C@H]1O)C[C@H]1[C@]3(C)C[C@@H](c4ccoc4)OC(=O)[C@H]3CC[C@]12C`, the growth inhibition call was “inactive”.

For the compound `Cc1noc(C)c1NC(=O)Nc1ccc2c(c1)C(=O)N([C@H](C)CO)C[C@H](C)[C@@H](CN(C)C(=O)NC1CCCCC1)OCCCC[C@@H](C)O2`, the growth inhibition call was “inactive”.

In the case of `C[C@H](CO)N1C[C@H](C)[C@@H](CN(C)S(=O)(=O)c2ccccc2)OCCCC[C@H](C)Oc2ccc(NC(=O)c3ccccc3)cc2C1=O`, the growth inhibition call was “inactive”.

`CC(C)NC(=O)N(C)C[C@@H]1Oc2ccc(NC(=O)Nc3ccc4c(c3)OCO4)cc2CC(=O)N([C@@H](C)CO)C[C@H]1C`: the growth inhibition call is “inactive”.

For the compound `C[C@H]1COc2c(C3(N)CC3)c(F)cc3c(=O)c(C(=O)O)cn1c23`, the growth inhibition call is “active”.

Turning to `CON=C(C(=O)NC1C(=O)N2C(C(=O)OCOC(=O)C(C)(C)C)=C(C=Cc3scnc3C)CSC12)c1csc(N)n1` (centres undefined), the growth inhibition call is “active”.

On to `C[C@@H]1CN([C@H](C)CO)C(=O)c2cc(NS(=O)(=O)c3ccccc3)ccc2O[C@H]1CN(C)S(=O)(=O)c1ccc(F)cc1`, for which the growth inhibition call was “inactive”.

Turning to `O=C(Nc1cc(Cl)ccc1Cl)c1cc(Cl)ccc1NS(=O)(=O)c1ccc(Cl)c([N+](=O)[O-])c1`, the growth inhibition call is “active”.

In the case of `CC1(C)C(=O)NCCN1C(=O)Cc1ccccc1`, the growth inhibition call is “inactive”.

For `COC(=O)OCOc1c2n(ccc1=O)N([C@@H]1c3ccccc3SCc3c1ccc(F)c3F)[C@@H]1COCCN1C2=O`, the growth inhibition call was “inactive”.

Consider `COc1ccc(NC(=O)N(C)C[C@@H]2Oc3ccc(NC(=O)C4CC4)cc3CC(=O)N([C@@H](C)CO)C[C@@H]2C)cc1`, for which the growth inhibition call is “inactive”.

For the compound `NC[C@H]1O[C@H](O[C@H]2[C@@H](O[C@@H]3O[C@H](CO)[C@@H](O)[C@H]3O)[C@@H](O)[C@H](N)C[C@@H]2N)[C@H](N)[C@@H](O)[C@@H]1O`, the growth inhibition call was “inactive”.

For the compound `O=C(C[C@H]1C[C@@H]2c3cc(NS(=O)(=O)c4ccc(F)cc4)ccc3O[C@@H]2[C@@H](CO)O1)NCc1ccncc1`, the growth inhibition call is “inactive”.

Consider `CC1=C(C(=O)O)N2C(=O)[C@@H](NC(=O)[C@H](N)C3=CCC=CC3)[C@H]2SC1`, for which the growth inhibition call was “inactive”.

Regarding `O=C(C[C@H]1CC[C@H]2[C@@H](COC[C@@H](O)CN2C(=O)Nc2ccc(C(F)(F)F)cc2)O1)NCCc1ccncc1`, the growth inhibition call is “active”.

On to `Cc1ccc2c(c1)c1nc3ccccc3nc1n2Cc1ccccc1`, for which the growth inhibition call is “inactive”.

With `CCCCc1nn(-c2ccccc2C(F)(F)F)c(=O)n1Cc1ccc(-c2ccccc2S(=O)(=O)NC(=O)c2sccc2C)cc1`, the growth inhibition call was “active”.

Consider `CC(C)NC(=O)N[C@@H]1C=C[C@H](CC(=O)O)O[C@H]1CO`, for which the growth inhibition call was “inactive”.

Consider `C[C@@H]1CN([C@@H](C)CO)C(=O)Cc2cc(NC(=O)Nc3ccccc3)ccc2O[C@@H]1CN(C)Cc1ccc(C(F)(F)F)cc1`, for which the growth inhibition call was “inactive”.

For `COc1ccc(S(=O)(=O)N(C)C[C@@H]2Oc3ccc(NC(=O)CCN4CCOCC4)cc3CC(=O)N([C@@H](C)CO)C[C@H]2C)cc1`, the growth inhibition call was “inactive”.

Consider `Cc1nnc(SCC2=C(C(=O)O)N3C(=O)[C@@H](N)[C@H]3SC2)s1`, for which the growth inhibition call is “inactive”.

Regarding `C[C@@H]1CN([C@H](C)CO)C(=O)c2cc(NC(=O)Nc3cccc4ccccc34)ccc2O[C@H]1CN(C)S(=O)(=O)c1cccs1`, the growth inhibition call was “inactive”.

Regarding `CS(=O)(=O)N1[C@@H]2c3ccc(-c4cccc(F)c4)c(=O)n3C[C@H]1[C@H](CO)[C@H]2C(=O)N1CCOCC1`, the growth inhibition call is “inactive”.

`C[C@@H]1CN([C@H](C)CO)C(=O)c2cc(NC(=O)Nc3cccc4ccccc34)ccc2O[C@@H](C)CCCCO[C@H]1CN(C)S(=O)(=O)c1ccc(F)cc1`: the growth inhibition call was “inactive”.

As for `O=C(C[C@@H]1CC[C@@H]2[C@H](COC[C@H](O)CN2S(=O)(=O)c2ccccc2)O1)N1CCOCC1`, the growth inhibition call was “inactive”.

For `Cc1ccc2sc(N(CCCN(C)C)C(=O)c3ccc(S(=O)(=O)N(C)Cc4ccccc4)cc3)nc2c1C`, the growth inhibition call was “inactive”.

Turning to `C[C@@H]1CN([C@@H](C)CO)S(=O)(=O)c2ccc(C#Cc3ccccc3)cc2O[C@H]1CN(C)C(=O)CN(C)C`, the growth inhibition call is “inactive”.

For the compound `C[C@H](CO)N1C[C@H](C)[C@H](CN(C)C(=O)Nc2ccc(C(F)(F)F)cc2)Oc2ccc(NC(=O)Cn3cnnn3)cc2CC1=O`, the growth inhibition call is “inactive”.

Consider `CCCCc1oc2ccccc2c1C(=O)c1cc(I)c(OCCN(CC)CC)c(I)c1.Cl`, for which the growth inhibition call is “inactive”.

Consider `COc1cc(O)cc(OC)c1OC`, for which the growth inhibition call was “inactive”.

With `C[C@@H]1CN([C@H](C)CO)C(=O)c2cccc(NC(=O)Nc3ccc(F)cc3)c2O[C@H]1CN(C)C(=O)Nc1ccc(C(F)(F)F)cc1`, the growth inhibition call was “inactive”.

`CN(C)c1cc(NC(=O)CNC(C)(C)C)c(O)c2c1CC1CC3C(N(C)C)C(O)=C(C(N)=O)C(=O)C3(O)C(O)=C1C2=O` (centres undefined): the growth inhibition call is “inactive”.

For `CC1(C)[C@@H](OC(=O)CCC(=O)O)CC[C@@]2(C)[C@H]1CC[C@]1(C)[C@H]2C(=O)C=C2[C@@H]3C[C@@](C)(C(=O)O)CC[C@]3(C)CC[C@]21C`, the growth inhibition call was “inactive”.

Regarding `COCC(=O)N1CC[C@]2(CC1)CN([C@H](CO)c1c2c2ccc(cc2n1C)OC)C(=O)Cc1ccccc1`, the growth inhibition call was “inactive”.

Take `COCCOC(=O)N1C(=O)[C@@]2(c3cc(C#Cc4ccc(OC)cc4)ccc31)[C@H](C(=O)N1CCc3cc(OC)c(OC)cc3C1)[C@H]1C(=O)O[C@H](c3ccccc3)[C@H](c3ccccc3)N1[C@@H]2c1ccc(O)cc1`: the growth inhibition call was “inactive”.

For `C[C@@H]1CN([C@@H](C)CO)C(=O)c2cccc(NC(=O)C3CC3)c2O[C@H]1CN(C)Cc1ccc(C(=O)O)cc1`, the growth inhibition call was “inactive”.

In the case of `CCCN(C)C[C@H]1OCCCC[C@@H](C)Oc2ccc(NC(=O)Nc3ccc(F)cc3)cc2C(=O)N([C@@H](C)CO)C[C@H]1C`, the growth inhibition call was “active”.

As to `CCCC#Cc1ccc2c(c1)O[C@@H](CN(C)S(=O)(=O)c1cccc(F)c1)[C@@H](C)CN([C@H](C)CO)S2(=O)=O`, the growth inhibition call is “inactive”.

With `O=C(Nc1ccc(Cl)cc1)Nc1ccc(Cl)c(Cl)c1`, the growth inhibition call was “active”.

On to `COc1cc(-c2cc(=O)c3c(=O)cc(-c4ccc(O)c(OC)c4)n(CCc4ccccc4)c3s2)ccc1O`, for which the growth inhibition call is “inactive”.

For the compound `O=C(CN1C(=O)c2cccc3cccc(c23)C1=O)N1CCN(CCN2C(=O)[C@@H]3[C@@H](C2=O)[C@@H]2C=C[C@@H]3C2)CC1`, the growth inhibition call is “inactive”.

Take `CC(C)NC(=O)N(C)C[C@@H]1OCCCC[C@@H](C)Oc2ccc(NS(C)(=O)=O)cc2C(=O)N([C@@H](C)CO)C[C@H]1C`: the growth inhibition call was “inactive”.

As to `COc1ccc(CC(N)C(=O)NC2C(CO)OC(n3cnc4c(N(C)C)ncnc43)C2O)cc1.Cl.Cl` (centres undefined), the growth inhibition call was “inactive”.

Turning to `Cn1c(=O)c2cc(S(=O)(=O)NCCC(=O)NC3CCCC3)ccc2n(C)c1=O`, the growth inhibition call is “inactive”.

`C[C@@H]1CN([C@@H](C)CO)C(=O)c2cc(NC(=O)NC3CCCCC3)ccc2O[C@@H]1CN(C)Cc1ccc(Oc2ccccc2)cc1`: the growth inhibition call is “inactive”.

Turning to `O=C(C[C@@H]1CC[C@H](NC(=O)Cc2ccccn2)[C@H](CO)O1)NCCCN1CCOCC1`, the growth inhibition call was “inactive”.

`CC(C)C[C@H]1NC(=O)[C@@H](CCCN)NC(=O)[C@H](C(C)C)NC(=O)[C@H]2CCCN2C(=O)[C@@H](Cc2ccccc2)NC(=O)[C@@H](CC(C)C)NC(=O)[C@@H](CCCN)NC(=O)[C@H](C(C)C)NC(=O)[C@H]2CCCN2C(=O)[C@@H](Cc2ccccc2)NC1=O`: the growth inhibition call was “inactive”.

For the compound `COc1ccc(cc1)CN1CC[C@]2(CC1)CN([C@H](CO)c1[nH]c3cc(ccc3c12)OC)C(=O)Nc1ccc(cc1)F`, the growth inhibition call was “inactive”.

`CN1C(=O)c2cc(NC(=O)Nc3ccccc3F)ccc2OC[C@@H]2O[C@@H](CC(=O)NCc3ccc(-c4ccccc4)cc3)CC[C@H]21`: the growth inhibition call is “inactive”.

For the compound `C[C@H]1CN([C@@H](C)CO)C(=O)c2cc(NC(=O)Nc3ccc(C(F)(F)F)cc3)ccc2O[C@H]1CN(C)Cc1ccccc1`, the growth inhibition call is “active”.

With `O=C1OCCN1N=Cc1ccc([N+](=O)[O-])o1`, the growth inhibition call is “active”.

As for `C[C@@H]1CN([C@@H](C)CO)C(=O)c2cc(NC(=O)c3ccccc3)ccc2O[C@@H](C)CCCCO[C@H]1CN(C)Cc1ccc2c(c1)OCO2`, the growth inhibition call is “inactive”.
